# Mtb betalactam: beta-lactam sensitization of Mtb H37Rv, H37Rv; M. tuberculosis H37Rv growth with meropenem, percent inhibition; actives 0.27% (n = 330,000); inhibition, % at 25 µM; call rule not given here;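 also: growth measured after seven days incubation then overnight dye step; 0% = bacteria only wells and 100% = bacteria with antibiotic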
# RecA intein inh: Mtb RecA intein splicing inhibitors, primary screen, biochemical, fluorescence, HTS | Protein RecA (Mycobacterium tuberculosis (strain ATCC 25618 / H37Rv)), P9WHJ3 | cell-free RecA intein splicing | inhibition, % (concentration not given with the values) | actives 0.75% (n = 290,000) | AID 2221, 2009; in the data active = inhibition above about 30%; inconclusive = no clear call, values can overlap the other calls;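 also: 0% = vehicle wells and 100% = reference inhibitor control wells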
# UGM FP inh: M. tuberculosis UGM enzyme inhibitors, primary screen, biochemical, fluorescence polarization, single point; AID 504406, 2011; UDP-galactopyranose mutase (Mycobacterium tuberculosis (strain ATCC 25618 / H37Rv)), …; inhibition, % at 10 µM; purified UGM, fluorescence polarization probe displacement; actives 0.06% (n = 320,000); in the data active = inhibition above about 10%, passing the limit was not always enough; inconclusive = no clear call, values can overlap the other calls
# Rv3671c inh: Rv3671c serine protease inhibitors, primary screen, biochemical, fluorescence polarization, M. tuberculosis H37Rv; actives 0.048% (n = 320,000); inhibition, % at 5.96 µM; P9WHR9; in the data active = inhibition above about 38%;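 also: extracellular domain of Rv3671c used as enzyme; 0% = enzyme with DMSO and 100% = no enzyme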
# Mtb FBA inh: Mtb FBA enzyme inhibitors, primary screen, biochemical, fluorescence, strain H37Rv | purified M. tuberculosis FBA, fluorescence read-out | inhibition, % at 1 µM | actives 2.3% (n = 360,000); in the data active = inhibition above about 27%;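 also: 0% = vehicle and 100% = reference inhibitor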
# Target sequence (P9WQA3 whole entry, looked up): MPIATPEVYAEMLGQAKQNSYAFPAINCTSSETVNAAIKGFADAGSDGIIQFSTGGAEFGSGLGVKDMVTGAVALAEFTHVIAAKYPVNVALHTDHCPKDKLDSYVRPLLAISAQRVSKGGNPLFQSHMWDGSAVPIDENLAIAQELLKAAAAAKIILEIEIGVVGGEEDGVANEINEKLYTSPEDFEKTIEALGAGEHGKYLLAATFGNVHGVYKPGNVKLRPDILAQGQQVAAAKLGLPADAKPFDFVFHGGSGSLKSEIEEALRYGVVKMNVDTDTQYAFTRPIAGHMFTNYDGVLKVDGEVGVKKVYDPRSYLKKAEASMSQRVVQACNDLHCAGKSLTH
# GDH-TPI inh: GDH-TPI coupling enzyme inhibitors, primary screen, artefact control for M. tuberculosis FBA inhibitor project, biochemical, absorbance, full deck; GDH-TPI coupled enzyme counterscreen, NADH absorbance; inhibition, % at 4.8 µM; actives 1.2% (n = 360,000); in the data active = inhibition above about 30%;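 also: 0% = DMSO wells and 100% = wells lacking the enzyme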
# An asterisk follows results filed as active; i = inactive; ? = inconclusive; . = no result given; + = active, no number. This is a sample that favours compounds with a hit; in the whole collection about 4% have one here.
SMILES,Mtb betalactam,RecA intein inh,UGM FP inh,Rv3671c inh,Mtb FBA inh,GDH-TPI inh
COc1ccccc1/C=N/NC(=S)NCc1ccco1,14.8,2.8,1.1,1.8,-3.7,37.9*
COc1ccc(N2CCN(CCNC(=O)c3c(C)cc(=O)oc3C)CC2)cc1,1.5,-2.6,.,0.3,2.0,40.5*
N=c1c(C(=O)NC2CCCC2)cc2c(=O)n3ccccc3nc2n1CCCN1CCOCC1,-6.5,-107.7,3.6,-4.8,157.9*,10.1
O=S(=O)(c1cccs1)N1CN(Cc2cccs2)c2nc3ccccc3nc21,0.2,-1.4,-1.1,-20.7,103.0*,16.7
COc1ccc(-c2nc3ccccc3s2)cc1O,8.5,-1.1,3.4,-15.4,8.7,36.2*
COc1ccc(C(=O)NCCCNC(=O)c2ccc(C)nc2)cc1,-1.5,-1.1,2.8,2.9,0.0,-6.0
COc1ccc(C(=O)N/C(=C\c2cn(C)c3ccccc23)C(=O)NCCCn2ccnc2)cc1OC,-0.2,-0.8,-5.6,-2.0,2.3,18.2
O=C(Cc1cscn1)c1ccc(O)cc1O,-2.9,.,-0.1,0.7,-1.4,37.5*
CC(=O)c1ccc(N2CCN(c3ccc(S(=O)(=O)NCCCN(C)C)cc3[N+](=O)[O-])CC2)cc1,-5.6,0.2,2.8,10.3,-4.3,57.4*
O=C(N[C@H]1c2ccccc2C[C@H]1O)[C@H]1O[C@@H](n2ccc(=O)[nH]c2=O)[C@H](O)[C@@H]1O,.,.,.,.,-1.1,.
CCOC(=O)c1nnc(-c2cccs2)nc1Oc1ccc(Cl)cc1,79.7,38.2*,0.8,-1.9,2.0,19.6
CC(=O)Oc1cc2oc(=O)c3c(c2cc1Cl)CCC3,-4.9,.,0.2,-2.2,+,7.9
CSCCC(NC(=O)c1ccccc1Br)C(=O)N1CCN(C(C)=O)CC1 (stereo unspecified),-5.1,.,-0.3,4.4,-0.7,-7.6
Cc1cc(C(=O)O)ccc1-c1ccc(CO)o1,-2.4,-0.3,1.1,6.0,161.0*,6.3
Brc1ccc(/C=N/c2nc3ccccc3n2CCN2CCOCC2)cc1,-0.3,-2.0,17.0*,10.6,3.0,-3.9
Cc1ccc(S(=O)(=O)NC(C(=O)Oc2ccc3c(C)c(Cl)c(=O)oc3c2)c2ccccc2)cc1 (stereo unspecified),89.4,-98.7,-1.3,8.8,+,6.7
O=C(NCc1cccs1)c1cc2c(s1)-c1ccccc1OC2,2.4,-18.7,-1.0,-7.0,+,21.6
CN(Cc1c(C(=O)N/N=C/c2ccccc2)nnn1-c1nonc1N)c1ccccc1,-5.6,3.7,2.1,-5.1,-1.8,1.7
O=C(N/N=C/c1ccc(O)cc1)c1cccc(N/N=C/c2ccc(O)cc2)c1,38.6,0.6,1.4,-0.8,-0.8,36.9*
COc1ccc(NS(=O)(=O)c2ccc(C)c(NC(=O)CN3C(=O)NC4(CCCC4)C3=O)c2)cc1,0.8,.,0.7,2.4,2.3,5.6
CC(=O)c1cccc(S(=O)(=O)N(Cc2cc3cc4c(cc3[nH]c2=O)OCCO4)CC2CCCO2)c1 (stereo unspecified),-0.5,-2.2,-0.6,0.9,2.2,18.9
CCn1c(=N)c(S(=O)(=O)c2ccc(Cl)cc2)cc2c(=O)n3ccccc3nc21,-10.2,-15.5,.,5.6,.,.
O=C(O)c1ccc(/C=N\Nc2ccc(S(=O)(=O)N3CCOCC3)cc2[N+](=O)[O-])cc1,-1.5,-0.9,-2.5,-4.5,3.7,0.5
N#Cc1c(NCCN)nc(-c2ccccc2)c2c1CCCC2,-12.4,4.1,1.4,1.5,9.3,1.7
COc1ccc(C(=O)NNC(=S)NC(=O)c2cc(-c3ccccc3)nc3ccccc23)cc1,50.9,1.1,1.5,6.4,1.5,33.5*
SMILES,Mtb betalactam,RecA intein inh,UGM FP inh,Rv3671c inh,Mtb FBA inh,GDH-TPI inh
Cc1cc(C(=O)NCCN2CCCCC2C)n(-c2ccccc2)n1 (stereo unspecified),3.4,-3.6,2.6,-6.7,6.8,-1.9
Cc1ccc2nc(-c3cccc(SC4CCCCC4)c3)c(NCc3ccccc3)n2c1,0.4,.,.,4.8,18.6,9.2
CCCCCn1nc(-c2ccccc2)c2nc3ccccc3nc21,-3.2,-56.5,37.7*,-1.9,0.1,10.1
CC(=O)c1sc(=S)n(-c2ccccc2)c1C,0.2,-10.5,0.6,-1.9,2.0,68.3*
CCCc1nn(C)c(C(N)=O)c1[N+](=O)[O-],0.5,-5.0,-0.6,0.4,-0.9,3.7
C=CCn1c(=N)c(C(=O)NCCCOC)cc2c(=O)n3cccc(C)c3nc21,-8.1,i,-4.0,-2.9,+,15.4
Cc1c(-c2ccccc2)c(=O)oc2cc(O)ccc12,41.2,-54.7,-0.6,1.3,+,10.9
Nc1c(C(=O)Nc2ccccc2)sc2nc(-c3cccnc3)ccc12,85.8,-1.9,0.4,1.2,.,.
COC(=O)c1nc(-c2ccccc2)oc1N1CCOCC1,-1.3,.,0.4,-5.1,146.0*,0.9
O=C(NCCCc1ccc(F)cc1)C1CCC(=O)N(CCN2CCOCC2)C1 (stereo unspecified),3.9,-1.6,1.6,5.8,-2.5,-8.9
Cn1cnc([N+](=O)[O-])c1Sc1ccc(Br)cc1,97.2,25.4,1.0,-7.5,0.2,6.3
COc1cccc(OCCn2cc(C(C)=O)c3ccccc32)c1,0.3,.,-0.9,0.5,0.8,2.5
N#CCC(=O)N/N=C/c1ccc(Cl)cc1,79.5,0.7,0.7,-7.7,-0.6,1.2
COc1cc(/C(O)=C(\C#N)c2nc3ccccc3[nH]2)cc(OC)c1OC,86.7,-1.0,0.6,.,12.1,38.1*
O=C(CCC(=O)c1cccs1)NNC(=O)c1ccc(Cl)cc1,2.9,.,-1.0,0.0,0.9,2.2
COc1cccc(-c2cc(C(=O)Nc3nc4ccccc4s3)c3ccccc3n2)c1,99.3,22.3,0.2,-82.1,3.7,33.3*
NC(=O)C[n+]1cccc2ccccc21,0.6,-5.0,11.3*,4.0,17.8,14.2
CCN1CCN(C(=O)C2CC(=O)N(c3ccc(Cl)cc3)C2)CC1 (stereo unspecified),5.6,.,-1.9,-4.5,-9.6,-6.6
C(=C\c1ccco1)/c1nc2ccccc2[nH]1,3.9,-4.6,-0.1,4.6,23.0,28.5
COc1ccc(OC)c(C(=O)c2c(C)oc3cc([N+](=O)[O-])c(O)c([N+](=O)[O-])c23)c1,0.5,10.3,7.8,-0.7,-13.0,36.2*
CCN1C(=O)C(=O)N(CC(=O)c2cc(C)n(C3CC3)c2C)C1=O,2.6,.,0.0,8.4,1.2,2.8
COc1ccc(-c2sc3ccc(OC)cc3c2-c2ccc(OC)nc2)cc1,8.0,.,0.3,-0.8,4.7,20.7
COc1ccc(S(=O)(=O)N2CCCCC2c2cc(C(=O)N3CCOCC3)no2)cc1 (stereo unspecified),.,.,.,.,2.1,11.9
CCCOC(=O)c1ccc(NC(=O)Oc2ccccc2)cc1,-1.5,3.3,1.4,-3.4,0.1,10.9

# Screens from PubChem.
